Screening data: PubChem BioAssay, National Center for Advancing Translational Sciences (NCATS)
Most compounds without a hit are left out; they make up all but 5.3% or so of the library.
Tau fluor cs – counter-screen for tau fibril formation inhibitors; Potency, µM (highest dose often 57.7 µM), without a hit: top-dose activity change, negative = decrease; tau K18 P301L Alexa594 fluorescence, heparin fibrillization; 0.93% of 280,000 active; note: potency is the fitted concentration of half-maximal effect; nearly all actives have a fitted effect of over 55% in size
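Human tau K18 P301L (15 uM unlabeled, 0.24 uM Alexa 594-labeled) in 100 mM sodium acetate pH 7 with 20 uM heparin, 6 hr at 37 C. ThT 30 uM added, 1 hr ambient; Alexa 594 FP and total fluorescence read at 555/632 nm.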
Tau fibril FP – inhibitors of human tau fibril formation; P10636; Potency, µM (doses to about 57.7 µM), for the others: at the top dose activity, negative = inhibition, usual class: inhibitors; K18 P301L tau heparin fibrillization, Alexa594 FP, 6 h; AID 1468; 0.39% of 280,000 active; note: potency is the fitted concentration of half-maximal effect; nearly all actives have a fitted effect of over 55% in size
Target sequence (P10636 561-689 P618L limits assumed): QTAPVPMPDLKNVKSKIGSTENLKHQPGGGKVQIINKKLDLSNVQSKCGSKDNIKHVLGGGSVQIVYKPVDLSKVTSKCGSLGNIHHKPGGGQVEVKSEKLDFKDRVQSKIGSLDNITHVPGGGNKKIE
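Human K18 P301L fragment (15 uM unlabeled plus 0.24 uM Alexa 594-labeled) in 100 mM sodium acetate pH 7 with compound, aggregation induced by 20 uM heparin for 6 hr at 37 C. ThT (30 uM) added for 1 hr, then Alexa 594 FP read.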
Coupling enz – counter-screen for Giardia aldolase inhibitors: coupling enzyme system. coupling enzyme system counterscreen, AmpLite Red fluorescence. activity change, negative = inhibition, % at 58.2 µM, hits read low. 0.67% of 290,000 active. AID 2472; in the data active = activity change below about -30%
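Activity here indicates interference with the coupling reaction, not aldolase inhibition. Compounds at 57.5 uM final met coupling enzymes for 10 min at RT; substrate and AmpLite Red detection followed, with a 525/598 nm fluorescence read after 20 min.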
KDM4E inh – inhibitors of human JMJD2E histone demethylase; B2RXH2; JMJD2E catalytic domain, FDH-coupled NADH fluorescence (FDH is formaldehyde dehydrogenase); Potency, µM (highest dose often 57.1 µM), inactives show at the highest dose activity change, negative = inhibition, hits mostly inhibitors; 1.6% of 230,000 active; AID 2147; active = well fitted inhibition curve with a large enough effect, not every such curve was filed as active; inconclusive = small, poorly fitted or top-dose-only effect, or another doubt; inactive = no such curve, though single readings can be large or run the other way;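 note: potency is the fitted concentration of half-maximal effect; 0% = wells with enzyme and -100% = buffer wells without enzyme; nearly all actives have a fitted effect of over 50% in size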
Target sequence (B2RXH2 1-337 limits assumed): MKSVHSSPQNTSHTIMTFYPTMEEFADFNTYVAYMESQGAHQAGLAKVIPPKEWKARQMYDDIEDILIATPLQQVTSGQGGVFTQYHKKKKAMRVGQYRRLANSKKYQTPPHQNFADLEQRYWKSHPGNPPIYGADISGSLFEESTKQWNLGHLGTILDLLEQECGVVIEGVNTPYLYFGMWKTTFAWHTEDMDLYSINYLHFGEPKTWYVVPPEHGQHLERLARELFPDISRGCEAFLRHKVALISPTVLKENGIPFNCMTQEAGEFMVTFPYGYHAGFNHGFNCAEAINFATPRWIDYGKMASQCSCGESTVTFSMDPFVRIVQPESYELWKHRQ
Sfp PPTase inh – inhibitors of Bacillus subtilis Sfp phosphopantetheinyl transferase; Biochemical Sfp PPTase activity, qHTS; 3.5% of 310,000 active; Q9F4F7; Potency, µM, without a hit: largest response in the series, negative = inhibition, usual class: inhibitors;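 note: the enzyme is Sfp with the accession as filed and its product quenches rhodamine fluorescence; potency is the fitted concentration of half-maximal effect; 0% = enzyme reaction without inhibitor and -100% = no enzyme wells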
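Step 1, compound plus 15 nM Sfp-PPTase, 15 min, room temperature. Step 2, add rhodamine-CoA (5 uM) and BHQ-2-YbbR (12.5 uM). Step 3, read 525/598 nm fluorescence at 0 and 30 min.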
Tau ThT inhib – tau fibrillization inhibition (ThT binding); P10636; 2.1% of 270,000 active; recombinant tau K18 P301L (four-repeat tau fragment), heparin-induced fibrillization, ThT fluorescence; Potency, µM (titrated, usually from 57.4 µM), for the others: at the highest dose activity, negative = inhibition, actives largely listed as inhibitors; note: potency is the fitted concentration of half-maximal effect; nearly all actives have a fitted effect of over 55% in size
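Aggregation was driven by heparin (20 uM final) acting on recombinant tau […] bearing P301L in 100 mM sodium acetate pH 7; fibrils were detected with Thioflavin T.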
* hit, by the source's call; ? = inconclusive; nt = not tested or not shown; ! = not active in a repeat; [ ] = remark or other dose. Unless noted, calls come from the whole dose curve; as a rule, active = well fitted curve in the direction sought with a large enough effect; inconclusive = small, poorly fitted or top-dose-only effect, or another doubt; inactive = no such curve, though single readings can be large; an effect the other way counts as inactive or inconclusive. Unless noted, % is set by controls: 0 for no effect and ±100 for the full control effect.

SMILES | Tau fluor cs | Tau fibril FP | Coupling enz | KDM4E inh | Sfp PPTase inh | Tau ThT inhib
O=c1c2ccccc2nc(/C=C/c2ccccc2)n1-c1ccc(O)cc1 | nt | nt | -2 | nt | 11% | nt
C[C@@H](COc1ccccc1)N(CCCl)Cc1ccccc1 | nt | nt | 0 | -4%[25.5 µM] | 14% | nt
COc1ccc(CCNCc2ccc(Br)cc2)cc1OC | nt | nt | 1 | nt | -21% | nt
CCCCCCCCCCCCCCCCOC[C@@H](O)COP(=O)([O-])OCC[N+](C)(C)C | -6% | 0% | 2 | 2% | 7% | -8%
Cc1[nH]c(=O)n(C(C)(C)C)c(=O)c1Cl | nt | nt | 0 | nt | 19% | nt
CN1CCN(c2ccc(C=O)cc2)CC1 | -3% | 3% | 0 | -2% | 25% | 0%
O=C1NC(=O)C(=CN2CCc3ccccc32)C(=O)N1 | -20% | ? | -20 | -3% | -29% | 10µM*
CN(C)c1ccc(C=C2C(=O)NC(=S)NC2=O)cc1[N+](=O)[O-] | ? | ? | 1 | ? | -87% | 32µM*
CCN1C(=O)NC(=O)/C(=C\c2cn(CC(=O)N3CCCC3)c3ccccc23)C1=O | nt | nt | 2 | nt | 56µM* | nt
CC1=C2C(=COC(C)C2C)C(=O)C(C(=O)O)=C1O (stereo not given) | -16% | -4% | -36* | -26% | -13% | ?
O=c1[nH]c(=O)n(CCC2=CCCCC2)c(O)c1/C=N/Nc1cccc2ccccc12 | ? | ? | -16 | ? | -26% | 18µM*
CN(CC(=O)O)C(=O)[C@H](Cc1ccccc1)NC(=O)[C@@H](CCCN=C(N)N)NC(=O)[C@@H](N)Cc1ccc(O)cc1 | nt | nt | 3 | nt | 8% | nt
COCCCNC(=O)c1c(NC(=O)c2ccccc2Cl)n(Cc2ccccc2)c2nc3ccccc3nc12 | -11% | 5% | -3 | ? | 16% | 4%
CC(C)Oc1ccc(C2C(C#N)=C(N)Oc3c2c(=O)oc2ccccc32)cc1 (stereo not given) | ? | ? | -1 | ? | -1% | -11%
COc1ccc(N2C(=O)NC(=O)/C(=C\c3ccccc3[N+](=O)[O-])C2=O)cc1 | -27% | -10% | 1 | ? | 40µM* | ?
O=c1[nH]c(=S)[nH]c(O)c1N=Nc1cc2c(cc1[N+](=O)[O-])OCO2 | -20% | 2% | 1 | -1% | 10% | 13µM*
COC(=O)C12CC3=C[C@H](CC3=O)Cc3ccccc3[C@@H]1CNC2=O (stereo not given in full) | -6% | 2% | 0 | -11% | -13% | -8%
O=[N+]([O-])c1ccc(N2CCCCC2)c2ncccc12 | ? | -15% | -18 | -14% | -26% | 16µM*
Cn1cc(C=C2C(=O)NC(=O)NC2=O)c2ccccc21 | nt | nt | -1 | nt | -28% | nt
O=C(CCl)c1ccc(Oc2ccc(C(=O)CCl)cc2)cc1 | nt | nt | nt | nt | 50µM* | nt
O=C(O)Cn1cc(/C=C2\C(=O)NC(=O)N(Cc3ccco3)C2=O)c2ccccc21 | -12% | -13% | -6 | ? | 28µM* | ?
CC1=CC(=O)c2c(O)cccc2C1=O | 2.2µM*[quencher] | 3.2µM* | -48* | 8.9µM* | 35µM*! | 2.5µM*
FC(F)(F)c1ccc2c(c1)N(CCCN1CCN(CCCl)CC1)c1ccccc1S2 | ? | 8% | -4 | ? | 50µM* | ?
O=C(N/N=C/c1c(O)n(C2CCCCC2)c(=S)[nH]c1=O)c1ccccc1 | nt | nt | 0 | nt | 26% | nt
CCCCn1c(NC(=O)c2ccc(Br)o2)c(C(=O)OCC)c2nc3ccccc3nc21 | -10% | ? | -44* | ? | -30% | ?
SMILES | Tau fluor cs | Tau fibril FP | Coupling enz | KDM4E inh | Sfp PPTase inh | Tau ThT inhib
Fc1cccc(F)c1CN1CCN(c2ccc(Cl)cc2)CC1 | nt | nt | -1 | nt | 3% | nt
N/C(=N\N=C/c1ccc(-c2ccc(O)c(C(=O)O)c2)o1)N[N+](=O)[O-] | ? | -4% | -4 | ? | 50µM* | 4.5µM*
CCOC(=O)COc1ccc(/C=C2\C(=O)NC(=S)N(c3ccc(OC)cc3)C2=O)cc1OC | nt | nt | 5 | nt | 45µM* | nt
CN1C2CCC1CC(NC(=O)c1nn(C)c3ccccc13)C2 (stereo not given) | -5% | -4% | nt | ? | 7% | -7%
COc1ccccc1N=c1scc(-c2ccc(S(=O)(=O)N3CCCC3)cc2)n1C | ? | 10% | nt | nt | nt | ?
COc1cccc(-c2nnc3n(Cc4ccccc4Cl)c(=O)c4ccccc4n23)c1O | -27% | 13% | nt | nt | nt | ?
O=c1c2ccccc2nc(/C=C/c2cccnc2)n1Cc1ccccc1 | -7% | -2% | 0 | 7.9µM* | 32µM* | ?
O=C(Nc1ccc2oc(-c3cccnc3)nc2c1)c1ccc(-c2cccc(Cl)c2)o1 | -15% | -8% | nt | nt | nt | ?
O=c1c2ccccc2nc(CSc2ncnc3nc[nH]c23)n1-c1ccccc1 | 13% | 1% | 3 | -3% | 50µM* | 1%
CCOP(=S)(OCC)Oc1nc(Cl)c(Cl)cc1Cl | -17% | ? | 1 | -6% | 35µM* | ?
COc1cc2c(c(OC)c1OC)-c1ccc(O)c(=O)cc1[C@@H](NC(C)=O)CC2 | -16% | -8% | 0 | 11µM* | -27% | -20%
Cn1c(O)c(C(=N)COc2ccccc2)c(=O)n(C)c1=O | 5% | -3% | 0 | 5% | 4% | ?
COc1ccc2c(c1)/C(=C/c1cnc[nH]1)C(=O)N2 | -18% | 8% | 0 | -1% | 2% | 14µM*
CS/C(N)=C(C#N)/C(C#N)=C(\N)SC | -10% | ? | 2 | nt | ? | ?
c1cncc(CNC2=NCCCCC2)c1 | 3% | 0% | 1 | 2% | 8% | -7%
O=C(O)c1cccc2c1NC(c1cccc([N+](=O)[O-])c1)C1CC(Sc3ccccc3[N+](=O)[O-])C(Cl)C21 (stereo not given) | ? | ? | 12 | ? | 40µM* | 32µM*
CCOC(=O)C1CCN(/C=C2/C(=O)NC(=S)N(c3cccc(OC)c3)C2=O)CC1 | -7% | 2% | 2 | 8% | 0% | -12%
CNCCc1c[nH]c2ccc(O)cc12 | -13% | -15% | -5 | 22µM* | -1% | -9%
Cn1c(NN=O)nc2ccccc21 | ? | -9% | -11 | 6% | 40µM* | 18µM*
Cc1cc(/C=C2\C(=O)NC(=O)N(c3ccccc3)C2=O)c(C)n1-c1ccc(C(=O)O)c(Cl)c1 | nt | nt | 6 | nt | -21% | nt
OC12C3C4CC5C6C4C1C6C(C53)N2CCc1cccc(F)c1 (stereo not given) | nt | nt | -3 | nt | 7% | nt
